Screening results as filed in PubChem BioAssay.
PI5P4K alpha inh – inhibitors of human PI5P4K alpha; max response, %; 330,000 compounds, 1.2% hits; AID 652105; PI5P4Kalpha enzyme, ADP-Glo luminescence, 60 min; hits give low values; active = max response of -50% or lower; inconclusive = between -30% and -50%; inactive = -30% or higher; also: value at the top dose of about 77 µM
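ADP-Glo luminescence end-point after a 60 min room-temperature kinase reaction. PI5P4Kalpha and substrate in HEPES pH 7.4 buffer with EGTA, 0.1% CHAPS and 5% DMSO; ATP at 5 microM final.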
Pin1 inh – blocks the human prolyl isomerase Pin1. Q13526. Pin1 FP peptide displacement, HiFluor488, 10 min. Potency, µM (series often up to 115 µM), without a hit: at the top dose activity, negative = inhibition, usual class: inhibitors. 390,000 compounds, 0.009% hits. AID 504891; active = well fitted inhibition curve with a large enough effect in the polarisation, with a control signal flat, not every such curve was filed as active; inconclusive = small, poorly fitted or top-dose-only effect, or effect the other way, or a change in a side signal; inactive = no such curve, though single readings can be large or run the other way; the % refers to the polarisation; also: potency is read from the fitted curve at half-maximal effect
Target sequence (Q13526 whole entry, looked up): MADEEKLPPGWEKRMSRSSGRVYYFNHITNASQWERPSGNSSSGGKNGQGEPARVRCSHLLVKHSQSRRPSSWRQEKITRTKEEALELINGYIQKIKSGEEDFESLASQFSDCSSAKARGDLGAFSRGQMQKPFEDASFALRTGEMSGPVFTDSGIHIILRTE
PI4K2A inh – blocks human PI4K2A kinase activity. Q9BTU6. purified PI4K2A, ADP-Glo luminescence, 1 h; hits give low values. activity change, negative = inhibition, % at 76.9 µM. 420,000 compounds, 0.13% hits; in the data active = activity change below about -50%; inconclusive = mostly about -30% to -49%;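 also: -100% = wells without enzyme as full effect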
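In this quantitative HTS, ADP production by PI4K2A was quantified luminescently after 1 h at ambient temperature; 100 microM adenosine served as plate-quality control.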
Tb PFK inh – T. brucei PFK enzyme inhibition; O15648; T. brucei PFK, ADP-Glo luminescence; Potency, µM (highest dose often 57.5 µM), for the others: top-dose activity, negative = inhibition, most hits filed as inhibitors; 330,000 compounds, 0.17% hits; AID 485367;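 also: potency is read from the fitted curve at half-maximal effect; 0% = uninhibited 1x PFK enzyme wells and -100% = no-enzyme wells; nearly all actives have a fitted effect of over 60% in size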
Target sequence (O15648 whole entry, looked up): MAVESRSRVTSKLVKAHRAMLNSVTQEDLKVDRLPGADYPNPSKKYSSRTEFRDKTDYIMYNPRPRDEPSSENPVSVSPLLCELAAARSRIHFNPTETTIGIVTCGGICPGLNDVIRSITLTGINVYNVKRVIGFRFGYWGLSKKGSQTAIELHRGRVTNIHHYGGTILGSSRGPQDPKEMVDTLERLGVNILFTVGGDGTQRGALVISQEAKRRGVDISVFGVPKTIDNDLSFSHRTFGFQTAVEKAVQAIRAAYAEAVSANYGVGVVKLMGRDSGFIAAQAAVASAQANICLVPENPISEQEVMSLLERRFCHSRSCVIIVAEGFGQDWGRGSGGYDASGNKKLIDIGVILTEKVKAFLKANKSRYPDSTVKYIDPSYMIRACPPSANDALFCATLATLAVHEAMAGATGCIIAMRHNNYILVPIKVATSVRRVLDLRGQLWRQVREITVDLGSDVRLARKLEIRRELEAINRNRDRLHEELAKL
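Activity is normalized to no-enzyme wells (full inhibition) and 1.25 nM enzyme wells (no inhibition). Reaction: 0.5 mM F6P, 0.1 mM ATP, 45 min RT, ADP-Glo luminescence; concentration-response curves fitted and classed by quality.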
PGK inhibitor – blocks T. brucei phosphoglycerate kinase; Potency, µM (series often up to 57.5 µM), for the others: top-dose activity change, negative = inhibition, usual class: inhibitors; 380,000 compounds, 0.043% hits; PGK/GAPDH coupled, Kinase-Glo luminescence, 60 min; also: potency is read from the fitted curve at half-maximal effect; nearly all actives have a fitted effect of over 60% in size
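Recombinant glycosomal PGK reaction used 1,3-bisphosphoglycerate generated in-well by GAPDH (100nM final) in 100mM TEA pH 7.6, 5mM MgCl2, 0.01% Tween-20. After 60 minutes at room temperature, ATP was read by Kinase-Glo Plus luminescence end-point.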
* = called active by the depositor; i = inactive; u = inconclusive; x = no result shown; ! = not active in a repeat. This is one part of a sample in which hits are shown more often than they occur. Unless noted, calls follow the shape of the dose curve; as a rule, active = well fitted curve in the direction sought with a large enough effect; inconclusive = small, poorly fitted or top-dose-only effect, or another doubt; inactive = no such curve, though single readings can be large; an effect the other way counts as inactive or inconclusive. Unless noted, % is scaled to controls: 0 for no effect and ±100 for the full control effect.

SMILES	PI5P4K alpha inh	Pin1 inh	PI4K2A inh	Tb PFK inh	PGK inhibitor
Nc1nc(=S)c2ncn(C3OC(CO)C(O)C3O)c2[nH]1 (stereo unspecified)	-81*	x	-12	u	u
CCOc1cc(/C=C2/SC(=S)NC2=O)ccc1OC(=O)c1ccco1	-86*	6%	2	-3%	2%
O=C1NC(=S)S/C1=C\c1cc(Cl)cc(Cl)c1O	-58*	20%	-8	x	u
CCOC(=O)c1ccc(NC(=O)CCC(=O)NCc2ccco2)cc1	-8	0%	0	19%	-9%
CCN1CCc2c(sc(NC(=S)NC(=O)c3ccccc3)c2C#N)C1	-62*	13%	-20	-30%	-6%
COc1ccc(S(=O)(=O)NCCc2c[nH]c3ccc(Cl)cc23)cc1	-1	3%	-3	0%	-3%
CC(=O)N1CCc2c(sc(NC(=O)CN3C(=O)c4ccccc4C3=O)c2C(N)=O)C1	-77*	-7%	4	-1%	-8%
COc1ccc(OC)c(-c2csc(NC(=O)COC(=O)c3ccc(NC(=O)CC#N)cc3)n2)c1	-61*	-3%	0	21µM*	u
O=C(Nc1cccc(C(F)(F)F)c1)c1cc(-c2ccc(Cl)s2)nc2ccccc12	x	0%	1	x	0%
COc1ccc(OCCSc2nc3ccccc3n2CC(=O)O)cc1	x	-6%	1	8%	0%
O=C(N/N=C/c1cccc(F)c1)c1cc(-c2ccco2)nc2ccccc12	-88*	x	u	-1%	u
CC(=O)c1ccc(N2Cc3ccccc3/C2=N\C(=O)Nc2ccccc2)cc1	-4	3%	3	-2%	-12%
O=C1CSC(=S)N1/N=C/c1ccc(Cl)c([N+](=O)[O-])c1	x	x	x	-1%	x
O=C(O)c1ccc2nc(-c3ccccc3)sc2c1	-14	1%	-52*	3%	-12%
Cc1ccc(Cn2cc(CN3[C@H](c4ccccc4)COc4cc(Br)ccc4S3(=O)=O)nn2)cc1	x	x	0	x	x
COc1ccc(OC)c(C=Cc2ccc([N+](=O)[O-])cc2)c1	6	x	-3	x	i
COc1cc(/C=C2/C(=O)NN(c3ccccc3)C2=O)cc(Br)c1O	-55*	12%	-5	13%	-6%
COc1cc2cccc(OC)c(=O)c2c(O)c1OC	1	-1%	1	9%	i
Cc1ccccc1C1=C/C(=C(\SS/C(C(=O)c2ccc(OCC(=O)O)c(Cl)c2Cl)=C2\C=C(c3ccccc3C)SS2)C(=O)c2ccc(OCC(=O)O)c(Cl)c2Cl)SS1	-98*	x	-11	x	u
COc1ccc(CCNC(=O)c2cnc3n(c2=O)CCS3)cc1OC	x	-1%	-6	1%	-8%
CCCNc1nc2ccccc2c(=O)[nH]1	0	-1%	-3	-1%	12%
c1cncc(-c2cccnc2)c1	10	-2%	-65*	1%	1%
CSc1ccc(C2C(C#N)=C(N)Oc3c2ccc(=O)c2c(C)oc(C)c32)cc1 (stereo unspecified)	-65*	81%	-13	-2%	-8%
O=C(NCCC1CCCCN1S(=O)(=O)c1ccccc1)C(=O)Nc1ccccc1 (stereo unspecified)	1	2%	1	11%	-7%
Cc1occc1C(=O)NCc1cccc(CNC(=O)c2ccoc2C)c1	-53*	x	u	u	u
SMILES	PI5P4K alpha inh	Pin1 inh	PI4K2A inh	Tb PFK inh	PGK inhibitor
O=C(N/N=C/c1c[nH]c2ccccc12)c1cc(-c2cccc3ccccc23)n[nH]1	-56*	u	3	0%	-4%
O=C(CN1C(=O)/C(=C2/SC(=S)N(CCS(=O)(=O)O)C2=O)c2ccccc21)Nc1cccc(C(F)(F)F)c1	-59*	x	-6	u	u
CCOc1ccccc1C1CC(=O)NC(SCC)=C1C#N (stereo unspecified)	x	4%	2	-5%	3%
CCOC(=O)C1C(c2ccc(O)c(OC)c2)NC(=O)NC1(O)C(F)(F)F (stereo unspecified)	-3	0%	-7	-4%	-8%
COc1cccc(NC(=O)CN(C)C(=O)C2=COCCO2)c1	8	0%	-8	-1%	-1%
COc1ccc(-c2csc(N3C(=O)C4C5c6ccccc6C(c6ccccc65)[C@@H]4C3=O)n2)cc1 (stereo partly specified)	-6	-4%	2	-2%	0%
C=CCOc1c(Br)cc(/C=C2\SC(=Nc3ccccc3)NC2=O)cc1OC	-16	2%	-4	2%	-8%
CCN1CCN(Cc2ccc(NC(=O)c3ccc(C)c(NC(=O)N4CCNC4=O)c3)cc2C(F)(F)F)CC1	-4	1%	-17	0%	25µM*!
O=C(CNC(=O)c1ccccc1)OCC(=O)c1c[nH]c2ccccc12	-1	2%	-3	-1%	2%
Cc1cc(Nc2nn(C)c(N)c2C#N)ccc1F	-66*	-4%	-1	1%	3%
COc1cc([N+](=O)[O-])cc(/C=C2/SC(=S)N(Cc3ccccc3)C2=O)c1O	-71*	5%	-1	-11%	-18%
O=C(N/N=C/C=C/c1ccco1)/C(=C/c1ccccc1)NC(=O)c1ccccc1	-57*	u	u	-12%	8%
Cc1ccc(S(=O)(=O)NN2C(=O)/C(=C/c3ccc(C(=O)O)cc3)SC2=S)cc1	-57*	u	-3	u	-1%
O=C1C(=O)c2ccccc2C(O)=C1c1ccccc1F	-18	-11%	0	5%	-4%
N#Cc1cc(C#N)c(SCC(=O)N2CC(=O)Nc3ccccc32)nc1N	-53*	6%	9	7%	6%
Cn1c(/C=C/c2ccccc2)nc2ccccc21	u	4%	-66*	u	i
COc1ccc(Br)cc1CNc1ccc(O)cc1	-29	u	-50*	-5%	-6%
N#CC1=C2SCN(C3CCCCC3)CN2C(=O)CC1c1c(F)cccc1Cl (stereo unspecified)	x	7%	-5	x	6%
Brc1cccc(CNCCCN2CCOCC2)c1	-21	-1%	2	-4%	-1%
N#Cc1c(-c2ccco2)c2c([nH]c1=S)CCCC2	-78*	u	-24	u	-16%
O=c1oc2c(-c3ccc([N+](=O)[O-])cc3)cc(O)cc2s1	-59*	u	-19	-9%	5%
Fc1ccc(-n2c(=S)[nH]c3cccnc32)cc1	-1	-5%	-1	-17%	-9%
CCC(=O)NC(c1ccc(C)cc1)c1cc([N+](=O)[O-])c2cccnc2c1O (stereo unspecified)	-19	-1%	-18	-2%	-1%
